Experiments:
Assay type in all cases: functional
[1] = biological target: Solute carrier family 2, facilitated glucose transporter member 1 (Homo sapiens) (UniProt P11166); assay: ST_JUDE_LEISH: Cytotoxicity at 2uM final concentration against transgenic Leishmania Mexicana promastigotes LmGLUT1 that are glucose transport deficient and complemented with the human glucose transporter GLUT1. Activity is measured by DNA content using SYBR green in vitro
[2] = biological target: Hexose transporter 1 (Plasmodium falciparum) (UniProt O97467); assay: ST_JUDE_LEISH: Cytotoxicity at 2uM final concentration against transgenic Leishmania Mexicana promastigotes LmPfHT that are glucose transport deficient and complemented with the Plasmodium falciparum hexose transporter. Activity is measured by DNA content using SYBR green in vitro
[3] = biological target: Glucose transporter (Leishmania mexicana) (UniProt O61059); assay: ST_JUDE_LEISH: Cytotoxicity at 2uM final concentration against transgenic Leishmania Mexicana promastigotes LmGT2 that are glucose transport deficient and complemented with the L. Mexicana glucose transporter 2. Activity is measured by DNA content using SYBR green in vitro

Sequence of Solute carrier family 2, facilitated glucose transporter member 1 (Homo sapiens) (P11166 whole entry): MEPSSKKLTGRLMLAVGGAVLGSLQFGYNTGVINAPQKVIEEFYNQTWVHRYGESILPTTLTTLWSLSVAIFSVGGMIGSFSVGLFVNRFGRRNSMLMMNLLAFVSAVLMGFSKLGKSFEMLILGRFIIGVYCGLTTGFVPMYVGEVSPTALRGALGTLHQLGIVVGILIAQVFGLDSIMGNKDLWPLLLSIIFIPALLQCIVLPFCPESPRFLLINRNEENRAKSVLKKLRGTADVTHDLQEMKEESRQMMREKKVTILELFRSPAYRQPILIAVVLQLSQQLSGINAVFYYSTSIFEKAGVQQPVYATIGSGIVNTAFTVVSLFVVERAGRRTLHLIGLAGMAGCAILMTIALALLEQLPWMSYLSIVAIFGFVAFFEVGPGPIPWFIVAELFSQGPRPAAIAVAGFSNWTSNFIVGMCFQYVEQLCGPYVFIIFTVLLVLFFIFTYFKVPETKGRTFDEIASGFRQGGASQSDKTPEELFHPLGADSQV

| SMILES | inhibition [1] [%] | inhibition [2] [%] | inhibition [3] [%] |
| --- | --- | --- | --- |
| O=C(Nc1cccc(C(F)(F)F)c1)c1cc([N+](=O)[O-])cc2cn[nH]c12 | 6.35 | 5.74 | 1.24 |
| CCN(CC)CCCC(C)Nc1c2ccc(Cl)cc2nc2ccc(OC)cc12 (stereo unspecified) | 5.81 | 1.67 | 3.71 |
| O=C(N[C@H]1CCN(Cc2ccc(OC3CCN(Cc4ccccc4)CC3)c(Cl)c2)C1)c1ccc(Cl)c(Cl)c1 | 0.44 | 2.06 | 1.75 |
| COc1ccc2nccc([C@@H](O)CN3CCC(NC(=O)Cc4cccc5c(Br)cccc45)CC3)c2c1 | 14.1 | 9.54 | 10.9 |
| O=C(NC1CCCCC1)N(Cc1ccc(-c2ccc(CNC3CCCC3)cc2)cc1)C1CCN(Cc2ccccc2)CC1 | 1.76 | 3.96 | 5.15 |
| CCCC1(NC[C@@H](O)[C@H](Cc2ccccc2)NC(=O)c2cc(NCC)cc(N3CCCCS3(=O)=O)c2)CCCC1 | 4.97 | 5.31 | 3.48 |
| CCCC(C)NC(=O)[C@H]1CNCCN1C(=O)CCCc1ccccc1 (stereo partly specified) | 8.59 | 7.9 | 3.67 |
| COC1CCC(C(=O)Nc2ccc(-c3cccc(-c4nc5cc(C(F)(F)F)ccc5[nH]4)c3)cc2)CC1 (stereo unspecified) | 0.64 | -0.27 | 0.65 |
| COCCNCc1ccc(-c2ccc3c(Nc4ccc(Cl)cc4F)ccnc3c2)o1 | 2.75 | 2.3 | 4.33 |
| O=C(Cc1c[nH]cn1)Nc1cccc(-c2ccc(-c3nc4cc(F)ccc4[nH]3)s2)c1 | 3.94 | 6.17 | 0.26 |
| Cc1cc(N[C@@H](Cc2ccccc2)C(=O)NCCOc2ccccc2)nc(NCCOc2ccccc2)n1 | 1.88 | 0.27 | 2.71 |
| CCOc1cc(Cc2cnc(N)nc2N)cc(OCC)c1OCCCCC(=O)OC | 4.55 | 0.23 | 0.19 |
| Cc1cccc(Cl)c1S(=O)(=O)Nc1cccc(CCN2CCC(N3CCCCC3)CC2)c1 | -0.03 | -0.24 | -2.34 |
| CCNc1cc(C(=O)N[C@@H](Cc2ccccc2)[C@H](O)CNC(C)CC(C)C)c(F)c(N2CCCCS2(=O)=O)c1 (stereo partly specified) | 2.89 | 3.43 | 2.55 |
| CC(C)(C)C1CC(=O)CC2C(=O)N(C3CCCCC3)C(=O)C21 (stereo unspecified) | 4.51 | 2.76 | 3.68 |
| CN1CCc2ccc(NC(=O)Nc3cccc([N+](=O)[O-])c3)cc2C1 | 1.58 | 0.7 | 1.63 |

| SMILES | inhibition [1] [%] | inhibition [2] [%] | inhibition [3] [%] |
| --- | --- | --- | --- |
| COc1ccc(NC(=O)CCNc2cc(C)nc(NCCc3ccccc3)n2)cc1 | 4.71 | 4.04 | 2.42 |
| CN1CCC(N2CCN(Cc3ccc(-c4cccc(-c5nc6ccccc6[nH]5)c4)cc3)CC2)CC1 | 0.9 | 1.87 | 1.93 |
| Cc1ccnc(NC(=O)c2cc(-c3cccc([N+](=O)[O-])c3)nc3onc(C)c23)c1 | 6.8 | 7.59 | 4.35 |
| COC(=O)c1cccc(CN(CCC(O)(C(F)(F)F)C(F)(F)F)C(=O)CC2CCCC2)c1 | 3.39 | 1.44 | 1.91 |
| COc1ccc(CN2CCC(NCc3cccc(-n4ccnc4)c3)CC2)cc1 | 3.99 | 3.17 | 2.72 |
| COc1ccc(NC(=O)/C=C/c2ccccc2Cl)cc1OCCN1CCC(NCc2cccnc2)CC1 | 3.65 | 2.5 | 1.91 |
| COc1ccc(Nc2nccc(N3CCC(NC(=O)c4cc5ccccc5s4)C3)n2)cc1 (stereo unspecified) | -3.12 | 1.28 | -1.61 |
| CCn1cc(CN2C(=O)C(c3ccccc3)(c3ccccc3)N=C2N)cn1 | 1.83 | 2 | -1.54 |
| Cc1nnsc1C(=O)Nc1ccc(-c2ccc(-c3nc4cccc(C)c4[nH]3)s2)cc1 | 5.61 | 2.76 | 2.44 |
| COc1ccc(S(=O)(=O)N2CCC(NS(=O)(=O)c3ccc(F)cc3)CC2)cc1 | 3.51 | 2.07 | 3.69 |
| CCOc1cc(C(=O)NCCc2ccc(Cl)c(Cl)c2)ccc1-c1nc2cc(Cl)ccc2[nH]1 | 1.92 | 0.01 | 1.26 |
| CS(=O)(=O)CCNCc1nc(-c2ccc3c(=O)[nH]cnc3c2)cs1 | 18.2 | 48 | 31.5 |
| Cc1ccc(NC(=O)c2cccc(CN3CCCN(Cc4cccc(O)c4)CC3)c2)cc1C | 4.69 | 3.38 | 4.38 |
| Cc1cc(N/N=C/c2ccccc2[N+](=O)[O-])c2cccc(C)c2n1 | 11.2 | 13.9 | 7.94 |
| O=C(NCCN1CCCC1)c1ccc(-c2ccc(-c3nc4ccccc4[nH]3)s2)cc1 | 0.96 | -1.55 | 0.42 |
| CC(C)Cn1c(Sc2ccc(C#N)c([N+](=O)[O-])c2)nnc1-c1ccc(N(C)C)cc1 | -0.55 | 0.63 | -4.37 |

Source: ChEMBL document CHEMBL3433997, “St. Jude Leishmania screening dataset” (2016)
